The values below come from PubChem BioAssay (NCATS).

Records with an inconclusive call do not appear. The source made the active and inactive calls. Unless noted, calls follow the shape of the dose curve; as a rule, active = well fitted curve in the direction sought with a large enough effect; inconclusive = small, poorly fitted or top-dose-only effect, or another doubt; inactive = no such curve, though single readings can be large; an effect the other way counts as inactive or inconclusive.

Assay [1] addresses D(1A) dopamine receptor (Homo sapiens) (UniProt P21728). The experiment in a line: HTS Assay for Allosteric Agonists of the Human D1 Dopamine Receptor: Primary Screen for Potentiators (AID 488982). Also: potency is read from the fitted curve at half-maximal effect. The gist of the method:
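Tetracycline-induced HEK293 Trex D1 cells with forced coupling to calcium, loaded with no-wash calcium dye; kinetic fluorescence read 180 s after compound addition for agonism, then a further 180 s after an EC20 dopamine challenge for potentiation.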

Assay [2] can be described thus: Validation screen for small molecules that induce genotoxicity in human embryonic kidney (HEK293T) cells expressing luciferase-tagged ELG1 (AID 493106). Also: 0% is about no effect. The gist of the method:
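qHTS format; 2,000 HEK293T ELG1-luc cells/well; 23 nL compound via pin tool; 16 hr, 37 °C/5% CO2; ONE-Glo, 30 min RT; luminescence read.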

Assay [3] concerns the target ATPase family AAA domain-containing protein 5 (Homo sapiens) (UniProt Q96QE3). The experiment in a line: Validation screen for small molecules that inhibit ELG1-dependent DNA repair in human embryonic kidney (HEK293T) cells expressing luciferase-tagged ELG1 (AID 493107). Also: nearly all actives have a fitted effect of over 70% in size. Also: potency is read from the fitted curve at half-maximal effect. Put shortly:
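ELG1-luciferase HEK293T reporter; 5-fluorouridine + compound/DMSO, 16 hr, 37 °C, 5% CO2; ONE-Glo 30 min RT; luminescence read, qHTS format.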

Assay [4] deals with Thyrotropin-releasing hormone receptor (Homo sapiens) (UniProt P34981). The experiment in a line: qHTS for Small Molecule Agonists and Allosteric Enhancers of Human TRH Receptor: Validation Screen for Agonists (AID 493127;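 active = calcium activation more than 3 SD above the typical response in the agonist read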;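 also: intracellular calcium rise by fluo-8 fluorescence before TRH EC20 addition; 0% is about no effect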). As to conditions: TRH receptor agonist cell assay; at 2 µM; stronger effect = higher value. The gist of the method:
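Read-out: intracellular calcium release measured kinetically by FDSS (fluo-8, ex 480/em 530 nm), 1 reading/s after a 10-cycle baseline. TRHR cells, 2000/well, cultured 18 h at 33.5C, dye-loaded at room temp. Compound-evoked positive calcium signal flags agonists.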
Background: Quantitative high-throughput screening tests each substance at several concentrations.

The nature of assay [5]: Nrf2 qHTS screen for inhibitors: Validation (AID 493153; active = well fitted inhibition curve with a large enough effect in the main read-out, with a control signal flat, not every such curve was filed as active; also: potency is read from the fitted curve at half-maximal effect). To be noted: Potency: luciferase luminescence; viability change: measured here: cytotoxicity max response. The gist of the method: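 Concentration-response test in A549 ARE_Fluc reporter cells (5% FBS OPTI-MEM), compound exposure 18-24 h at 37°C, 5% CO2. Cell viability measured first by CellTiter-Fluor fluorescence; ARE-driven luciferase luminescence then measured as Nrf2 activity.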

Assay [6] in a line: qHTS for Inhibitors of Cell Surface uPA Generation: Validation Assay (AID 493164).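 Also: RAW 264.7 macrophage cells exposed to compound for 18 h; 0% is about no effect.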 The gist of the method:
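Compounds are titrated over seven points (2.45 nM–38.3 uM final) onto pre-plated RAW 264.7 cells and incubated for 18 h. Retained intracellular ATP, measured with ATP-Lite, indicates blocked lethal factor entry.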

Assay [7] concerns the target Galactokinase (Homo sapiens) (UniProt P51570). In words: qHTS Validation Assay for Inhibitors of Human Galactokinase (GALK) (AID 493189). Also: 0% is about no effect. Put shortly: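 Compounds were pin-transferred into ATP buffer, then GALK-galactose mix was added (final 5 nM enzyme, 100 uM galactose, 35 uM ATP). After 1 h at room temperature, remaining ATP was measured luminescently.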
In assay [8] the target is ATP-dependent 6-phosphofructokinase (Trypanosoma brucei brucei) (UniProt O15648). The experiment in a line: qHTS Assay to Find Inhibitors of T. brucei phosphofructokinase: hit validation (AID 492961). Also: potency is read from the fitted curve at half-maximal effect. The gist of the method:
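Luminescence from ADP-Glo reports ADP generated as T. brucei PFK (1.25 nM) phosphorylates 0.5 mM fructose-6-phosphate using 0.1 mM ATP. Reactions ran 45 min at room temperature, pH 8.0.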

Chain of ATP-dependent 6-phosphofructokinase (Trypanosoma brucei brucei) (O15648 whole entry, looked up): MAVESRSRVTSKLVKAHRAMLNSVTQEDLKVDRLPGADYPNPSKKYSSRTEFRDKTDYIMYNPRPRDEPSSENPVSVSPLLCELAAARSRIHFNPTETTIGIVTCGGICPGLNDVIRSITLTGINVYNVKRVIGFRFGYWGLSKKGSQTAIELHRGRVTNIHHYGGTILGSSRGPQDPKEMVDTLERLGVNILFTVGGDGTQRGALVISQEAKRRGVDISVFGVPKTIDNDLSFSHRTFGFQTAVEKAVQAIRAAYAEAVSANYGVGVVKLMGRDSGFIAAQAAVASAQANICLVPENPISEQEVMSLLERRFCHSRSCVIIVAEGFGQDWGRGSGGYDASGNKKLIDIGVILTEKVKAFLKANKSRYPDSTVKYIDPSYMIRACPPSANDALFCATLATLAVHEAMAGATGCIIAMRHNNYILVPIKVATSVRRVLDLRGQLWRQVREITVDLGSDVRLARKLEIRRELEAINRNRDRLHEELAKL
Chain of ATPase family AAA domain-containing protein 5 (Homo sapiens) (Q96QE3 whole entry, looked up, the tested form may be a part): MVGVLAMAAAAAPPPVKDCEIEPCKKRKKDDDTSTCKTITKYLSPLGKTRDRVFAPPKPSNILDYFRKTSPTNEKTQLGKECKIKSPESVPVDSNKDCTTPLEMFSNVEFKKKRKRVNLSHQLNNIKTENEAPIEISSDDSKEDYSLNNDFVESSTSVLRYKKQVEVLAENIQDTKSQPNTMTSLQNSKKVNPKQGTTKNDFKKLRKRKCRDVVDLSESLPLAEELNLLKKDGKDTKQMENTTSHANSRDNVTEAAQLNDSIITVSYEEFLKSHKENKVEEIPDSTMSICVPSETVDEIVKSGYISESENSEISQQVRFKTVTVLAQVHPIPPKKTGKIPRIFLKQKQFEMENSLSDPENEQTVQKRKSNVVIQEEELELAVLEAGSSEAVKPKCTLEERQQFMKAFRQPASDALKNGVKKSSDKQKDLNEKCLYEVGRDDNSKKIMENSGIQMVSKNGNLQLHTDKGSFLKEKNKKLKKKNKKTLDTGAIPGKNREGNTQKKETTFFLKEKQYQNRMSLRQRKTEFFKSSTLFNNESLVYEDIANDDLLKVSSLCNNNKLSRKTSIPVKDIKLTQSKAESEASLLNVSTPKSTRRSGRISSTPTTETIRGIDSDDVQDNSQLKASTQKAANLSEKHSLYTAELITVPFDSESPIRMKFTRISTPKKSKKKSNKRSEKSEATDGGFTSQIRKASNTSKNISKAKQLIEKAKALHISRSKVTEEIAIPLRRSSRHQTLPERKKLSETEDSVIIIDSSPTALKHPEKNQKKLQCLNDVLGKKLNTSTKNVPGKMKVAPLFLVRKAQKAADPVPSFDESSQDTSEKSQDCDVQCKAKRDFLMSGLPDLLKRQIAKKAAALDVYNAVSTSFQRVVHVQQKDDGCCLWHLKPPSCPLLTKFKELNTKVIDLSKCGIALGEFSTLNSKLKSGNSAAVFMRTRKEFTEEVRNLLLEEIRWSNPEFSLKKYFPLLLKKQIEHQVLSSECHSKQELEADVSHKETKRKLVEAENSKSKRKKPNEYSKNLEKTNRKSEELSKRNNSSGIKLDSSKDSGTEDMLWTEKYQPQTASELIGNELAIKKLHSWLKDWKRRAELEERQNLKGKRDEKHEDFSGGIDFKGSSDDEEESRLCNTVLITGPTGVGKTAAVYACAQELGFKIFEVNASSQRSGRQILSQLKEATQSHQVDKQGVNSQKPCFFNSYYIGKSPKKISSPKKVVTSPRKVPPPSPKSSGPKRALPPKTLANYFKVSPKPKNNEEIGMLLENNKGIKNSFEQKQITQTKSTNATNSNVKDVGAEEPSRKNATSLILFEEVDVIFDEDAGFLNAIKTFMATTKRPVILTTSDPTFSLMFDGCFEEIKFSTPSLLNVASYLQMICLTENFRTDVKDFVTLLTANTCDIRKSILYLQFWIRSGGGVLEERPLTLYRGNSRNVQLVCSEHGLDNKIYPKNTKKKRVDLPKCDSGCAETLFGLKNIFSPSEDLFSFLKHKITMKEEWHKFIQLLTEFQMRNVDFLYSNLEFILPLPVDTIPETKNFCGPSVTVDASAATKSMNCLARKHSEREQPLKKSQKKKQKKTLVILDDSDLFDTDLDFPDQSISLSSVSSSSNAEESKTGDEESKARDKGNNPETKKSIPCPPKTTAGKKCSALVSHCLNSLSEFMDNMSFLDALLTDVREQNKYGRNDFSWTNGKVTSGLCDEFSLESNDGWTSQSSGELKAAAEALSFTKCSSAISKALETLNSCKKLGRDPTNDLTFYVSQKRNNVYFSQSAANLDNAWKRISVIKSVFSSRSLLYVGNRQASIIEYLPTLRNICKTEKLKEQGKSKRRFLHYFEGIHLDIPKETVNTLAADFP
Chain of Thyrotropin-releasing hormone receptor (Homo sapiens) (P34981 whole entry, looked up): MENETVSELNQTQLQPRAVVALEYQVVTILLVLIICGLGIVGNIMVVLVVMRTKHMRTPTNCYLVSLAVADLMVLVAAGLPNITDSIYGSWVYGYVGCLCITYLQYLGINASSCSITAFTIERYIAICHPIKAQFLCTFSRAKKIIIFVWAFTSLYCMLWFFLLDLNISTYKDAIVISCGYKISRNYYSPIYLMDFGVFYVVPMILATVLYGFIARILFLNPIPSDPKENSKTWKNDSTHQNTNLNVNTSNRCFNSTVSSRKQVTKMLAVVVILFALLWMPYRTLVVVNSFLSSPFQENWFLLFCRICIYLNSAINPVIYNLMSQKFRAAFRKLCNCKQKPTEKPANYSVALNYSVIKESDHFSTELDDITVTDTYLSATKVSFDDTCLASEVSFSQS
Chain of Galactokinase (Homo sapiens) (P51570 whole entry, looked up): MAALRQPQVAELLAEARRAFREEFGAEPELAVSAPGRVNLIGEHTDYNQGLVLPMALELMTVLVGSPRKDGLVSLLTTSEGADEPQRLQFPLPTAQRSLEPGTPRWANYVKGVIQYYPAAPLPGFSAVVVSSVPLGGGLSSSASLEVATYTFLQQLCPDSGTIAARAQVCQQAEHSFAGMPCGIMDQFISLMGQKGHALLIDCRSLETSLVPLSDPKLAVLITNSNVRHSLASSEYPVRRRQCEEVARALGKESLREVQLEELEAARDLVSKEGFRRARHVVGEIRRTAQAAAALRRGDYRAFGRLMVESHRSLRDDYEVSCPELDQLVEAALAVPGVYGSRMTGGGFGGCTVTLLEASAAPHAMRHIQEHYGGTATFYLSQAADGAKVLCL
Chain of D(1A) dopamine receptor (Homo sapiens) (P21728 whole entry, looked up): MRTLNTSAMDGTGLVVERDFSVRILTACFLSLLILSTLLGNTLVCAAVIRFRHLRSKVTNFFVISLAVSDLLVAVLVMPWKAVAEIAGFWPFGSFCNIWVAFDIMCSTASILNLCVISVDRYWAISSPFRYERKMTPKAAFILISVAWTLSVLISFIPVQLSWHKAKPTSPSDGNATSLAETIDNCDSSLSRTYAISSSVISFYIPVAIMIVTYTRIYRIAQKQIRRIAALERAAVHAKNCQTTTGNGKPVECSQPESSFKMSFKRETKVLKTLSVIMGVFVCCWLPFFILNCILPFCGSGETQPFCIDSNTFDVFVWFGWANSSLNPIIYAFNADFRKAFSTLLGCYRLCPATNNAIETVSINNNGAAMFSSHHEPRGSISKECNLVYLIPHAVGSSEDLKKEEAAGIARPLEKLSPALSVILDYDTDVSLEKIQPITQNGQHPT

On to `Clc1ccc(N2CC3CCC(C2)N3)nn1`, for which the Potency entry in assay [1], in assay [2], in assay [3] and in assay [5] was “inactive” each time. For the same compound, the activation in assay [4] was 1.19% (inactive). The viability change in assay [5] is 4.91%. In addition, the call in assay [6] and in assay [7] was inactive.

Take `C=CCN1CCc2cccc3c2[C@H]1Cc1ccc(O)c(O)c1-3`: the Potency result in assay [1], in assay [2] and in assay [5] was “inactive” in each case. In assay [5], the viability change came out at 1.3%. In addition, the call in assay [6] was inactive.

Consider `CC(C)(O)[C@@H]1C2OC(=O)[C@@H]1[C@]1(O)C[C@H]3O[C@]34C(=O)O[C@H]2[C@]14C` (tested in a mixture with another compound), for which the Potency entry in assay [1], in assay [2], in assay [3] and in assay [5] was “inactive” in each case. For the same compound, in assay [5], the viability change was -3%. Also, in assay [6], the compound was called inactive.

For the compound `O=[N+]([O-])/C=C/c1ccc2c(c1)OCO2`, the Potency entry in assay [1] and in assay [2] was “inactive” each time. In assay [3], the Potency is 20.6 µM (active). The compound was classed as inactive in assay [6].

On to `O=S1(=O)N(CCN2CC=C(c3c[nH]c4cc(F)ccc34)CC2)c2cccc3c2N1CCC3`, for which the Potency entry in assay [1] and in assay [2] was “inactive” throughout. For the same compound, the activation in assay [4] is 52.8% (active). Further, in assay [5], the Potency was 23.1 µM (active). In assay [5], the viability change is -15.7%. Moreover, the outcome in assay [6] and in assay [7] was inactive.

With `c1ccc2c(N3CCNCC3)cccc2c1`, the Potency entry in assay [1], in assay [2], in assay [3] and in assay [5] was “inactive” in each case. The activation in assay [4] was 1.75% (inactive). Besides, in assay [5], the viability change came out at 3.18%. The compound was classed as inactive in assay [6] and in assay [7].

Take `C=CCN1CC[C@]23c4c5ccc(O)c4O[C@@H]2/C(=N/N=C2\CC[C@@]4(O)C6Cc7ccc(O)c8c7[C@@]4(CCN6CC=C)[C@@H]2O8)CC[C@@]3(O)C1C5`: the Potency entry in assay [1], in assay [2] and in assay [5] was “inactive” throughout. Further, the activation in assay [4] was 2.38% (inactive). Also, the viability change in assay [5] is -1.45%. Also, the outcome in assay [6] and in assay [7] was inactive.

As to `N[C@@]1(C(=O)O)CC[C@@H](C(=O)O)C1`, the Potency result in assay [1], in assay [2], in assay [3] and in assay [5] was “inactive” throughout. Further, the activation in assay [4] was -0.25% (inactive). In assay [5], the viability change was determined as 4.39%. The compound was classed as inactive in assay [6] and in assay [7].

In the case of `C[C@H](N)Cc1cccc(C(F)(F)F)c1`, the Potency entry in assay [1], in assay [2] and in assay [5] was “inactive” each time. For the same compound, the viability change in assay [5] was -8.9%. The call in assay [6] was inactive.

`C[C@]12Cc3cn4c(nc3C=C1CCC1C2CC[C@@]2(C)[C@H]1CC[C@@]2(O)C#N)nc1ccccc14` (stereo not given in full): the Potency entry in assay [1] and in assay [2] was “inactive” throughout. The activation in assay [4] was -4.5% (inactive). Besides, the Potency in assay [5] is 13 µM (active). In assay [5], the viability change was -1.99%. Moreover, the result in assay [6] and in assay [7] was inactive.

On to `Cc1[nH]c2ccc(O)cc2c1CCN`, for which the Potency result in assay [1], in assay [2], in assay [3] and in assay [5] was “inactive” in each case. The activation in assay [4] was 0.812% (inactive). In addition, the viability change in assay [5] is -7.71%. Also, the result in assay [6] and in assay [7] was inactive.

`O=[N+]([O-])c1ccc2nc(N3CCNCC3)ccc2c1`: the Potency result in assay [1] and in assay [3] was “inactive” throughout. Moreover, the activation in assay [4] is 1.44% (inactive). Further, the call in assay [6] and in assay [7] was inactive.

Consider `Ic1ccccc1CNC1C2CCN(CC2)C1C(c1ccccc1)c1ccccc1` (stereo not given), for which the Potency was 4.11 µM (active) in assay [1] and 16.4 µM (active) in assay [3]. For the same compound, the Potency entry in assay [2] was “inactive”. Further, the activation in assay [4] was 2.31% (inactive). The outcome in assay [6] and in assay [7] was inactive.

Take `NC(=O)c1ccc(OCC(O)CN2CC=C(c3ccc(F)cc3)CC2)cc1` (stereo not given): the Potency entry in assay [1], in assay [2] and in assay [5] was “inactive” in each case. Also, the activation in assay [4] was 4.62% (inactive). Also, the viability change in assay [5] came out at 16.7%. The compound was called inactive in assay [6] and in assay [7].

Turning to `O=[N+]([O-])c1cc(O)c(O)c([N+](=O)[O-])c1`, the Potency result in assay [1], in assay [2] and in assay [3] was “inactive” in each case. Also, the activation in assay [4] was -0.438% (inactive). Further, the compound was classed as inactive in assay [6] and in assay [7].

For the compound `NC(=O)CI`, the Potency result in assay [1], in assay [2] and in assay [5] was “inactive” each time. Besides, the activation in assay [4] is -0.125% (inactive). The viability change in assay [5] was found to be 7.18%. Also, the call in assay [6] and in assay [7] was inactive.

For `N[C@@H](Cn1oc(=O)[nH]c1=O)C(=O)O`, the Potency entry in assay [1], in assay [2] and in assay [5] was “inactive” in each case. Further, in assay [4], the activation was -0.562% (inactive). Also, in assay [5], the viability change was -3.31%. Besides, the call in assay [6] and in assay [7] was inactive.

As for `C/C(O)=C(\C#N)C(=O)Nc1cc(Br)ccc1Br`, the Potency entry in assay [1] and in assay [2] was “inactive” throughout. Besides, in assay [4], the activation was 0.0625% (inactive). Moreover, the result in assay [6] and in assay [7] was inactive.

On to `OC1CCCCC1N1CCC(c2ccccc2)CC1` (stereo not given), for which the Potency result in assay [1], in assay [2], in assay [3] and in assay [5] was “inactive” in each case. Further, in assay [4], the activation is -3.5% (inactive). Besides, the viability change in assay [5] is -3.18%. The result in assay [6] and in assay [7] was inactive.

For the compound `CC(N)Cc1c[nH]c2ccc(OCc3cccs3)cc12` (stereo not given), the Potency result in assay [1], in assay [2], in assay [3] and in assay [5] was “inactive” in each case. Further, the activation in assay [4] is 3.5% (inactive). Further, the viability change in assay [5] is -4.81%. Besides, the compound was classed as inactive in assay [6] and in assay [7].

In the case of `C[Se]C[C@H](N)C(=O)O`, the Potency result in assay [1] and in assay [2] was “inactive” in each case. Also, the activation in assay [4] was 0.188% (inactive). Also, the compound was classed as inactive in assay [6] and in assay [7].

Turning to `O=C1CN=C(c2ccccc2)c2cc(Cl)ccc2N1CC1CC1`, the Potency result in assay [8] is “inactive”.

Turning to `C[CH2][Hg][S]c1ccccc1C(=O)O`, the Potency in assay [8] is 14.1 µM (active).

Take `c1csc(C2(N3CCCCC3)CCCCC2)c1`: the Potency result in assay [8] is “inactive”.
